# Screens deposited in PubChem BioAssay by National Center for Advancing Translational Sciences (NCATS).
# In the library only some 8.7% were active in any assay of this set; here they are far more common.
# AMA1 RON2 block: AMA1-RON2 (P. falciparum) interaction inhibition. AlphaScreen AMA1-biotinylated RON2 peptide binding. Potency, µM (doses to about 58.2 µM), usual class: inhibitors. 0.2% of 360,000 active. AID 720542; note: nearly all actives have a fitted effect of over 45% in size
#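 AMA1 (3D7) with his tag at 25 nM final met compounds first, then biotinylated RON2 peptide at 25 nM; detection used donor plus acceptor beads, 10 µg/mL apiece, read by AlphaScreen after 30 min at room temperature.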
# Pf growth 96h: P. falciparum growth inhibition at 96 hour, primary screen for plastid delayed-death inhibitors | P. falciparum luciferase reporter growth, 96 h | Potency, µM (series often up to 28.7 µM), usual class: inhibitors | 6.9% of 320,000 active | AID 504834
#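 P. falciparum expressing integrated firefly luciferase, in erythrocytes at 2% hematocrit, 0.05% parasitemia, incubated with compounds 96 h at 37 C, 5% CO2. Growth inhibition read as loss of luminescence; two-generation exposure targets delayed-death apicoplast inhibitors.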
# Vaccinia mCherry: inhibitors of vaccinia virus infection (mCherry reporter signal) | Vaccinia virus mCherry reporter infection, fluorescence | Potency, µM (doses to about 36.5 µM), hits mostly inhibitors | 0.63% of 310,000 active | AID 720579; calls by dose curve; tested in A549 cells; note: nearly all actives have a fitted effect of over 35% in size
# Pf growth 48h: P. falciparum growth inhibition at 48 hours (one generation); P. falciparum luciferase growth in erythrocytes, 48 h; Potency, µM (titrated, usually from 28.7 µM), most hits filed as inhibitors; 5.9% of 310,000 active; AID 504832
#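 Growth was read as firefly luciferase luminescence after a 48 h, 37 C, 5% CO2 exposure of compounds to reporter-bearing P. falciparum cultures (0.1% parasitemia, 2% hematocrit final) in Albumax-supplemented RPMI 1640.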
# Vaccinia Venus: inhibitors of vaccinia virus (Venus reporter); Vaccinia virus Venus reporter expression, fluorescence; 0.46% of 330,000 active; Potency, µM (doses to about 36.5 µM), usual class: inhibitors; calls by dose curve; tested in A549 cells; note: nearly all actives have a fitted effect of over 30% in size
# Hits are given with their value; - = inactive; ? = inconclusive; . = no result shown; [ ] = dose if it differs, or a comment. Unless noted, calls come from the whole dose curve; as a rule, active = well fitted curve in the direction sought with a large enough effect; inconclusive = small, poorly fitted or top-dose-only effect, or another doubt; inactive = no such curve, though single readings can be large; an effect the other way counts as inactive or inconclusive.
SMILES,AMA1 RON2 block,Pf growth 96h,Vaccinia mCherry,Pf growth 48h,Vaccinia Venus
O=C(c1ccc(Cn2cc(Cl)cn2)o1)N1CCN(Cc2ccc3c(c2)OCO3)CC1,-,13µM,.,?,-
CCC1CN(Cc2cn[nH]c2-c2ccc(OC)cc2)Cc2cc(OC)ccc2O1 (stereo not given),.,.,-,.,-
N#CC1=C(SCC(=O)Nc2ccccc2)NC(=O)CC1c1ccco1 (stereo not given),-,.,-,.,-
N#CC1=C(SCC(=O)Nc2ccccc2)NC(=O)CC1c1ccc(O)cc1 (stereo not given),-,5.9µM,-,.,-
CN1CCN(C(=O)COc2ccc(N(C)S(=O)(=O)c3ccc(F)cc3)cc2)CC1,-,-,-,-,-
Cc1c(C)c2cc(Cl)c(OCC(=O)NCCCN3CCCC3=O)cc2oc1=O,-,.,-,.,-
N#Cc1ccc(CN2CCN(C(=O)c3cn(Cc4ccccc4)nc3-c3cccnc3)CC2)cc1,-,?,.,-,.
CN(C)CCN(C(=O)c1ccco1)c1nc2c(F)cc(F)cc2s1,.,.,-,.,-
CC(C)=CCC/C(C)=C/CNC(=O)C[C@H]1C[C@H](C(=O)N(C(C)C)C(C)C)[C@@]2(C)c3[nH]c4cc(-c5ccco5)ccc4c3CCN2C1=O,-,.,10µM,.,?
CC(C)(C)C(=O)NC1=NCCS1,-,1.5µM,.,-,-
COc1ccc(Cl)cc1NC(=O)C[n+]1cccc(C)c1,-,-,.,12µM,.
CCCN(CCC)C(=O)Cn1c(=O)n(-c2cccc(OC)c2)c(=O)c2c3c(sc21)CCCC3,.,.,-,.,-
Cc1cccc(NC(=O)COC(=O)c2cc(C)oc2C)c1,-,-,-,-,-
c1ccc(Cn2nnnc2C(c2cccs2)N2CCSCC2)cc1 (stereo not given),-,?,-,?,-
O=C(Cc1ccc(S(=O)(=O)N2CCOCC2)s1)Nc1ccccc1Br,-,3.7µM,.,2.3µM,.
C/C=C(\C)C(=O)OC1c2c(ccc3ccc(=O)oc23)OC(C)(C)C1OC(C)=O (stereo not given),-,?,-,8.3µM,-
CN(C)CCCNC(=S)/N=c1\sccn1Cc1ccccc1Cl,-,?,-,?,-
C/C=C(/C)C(=O)OC1c2c(ccc3ccc(=O)oc23)OC(C)(C)C1OC(=O)/C(C)=C\C (stereo not given),-,1.5µM,-,?,-
CCOc1ccc(N2C(=O)CSC2=S)cc1,-,13µM,.,-,.
O=C(COc1ccccc1C(=O)Nc1cccc([N+](=O)[O-])c1)Nc1ccc(Br)cc1,.,.,?,.,-
CCOC(=O)C1CCCN(c2ncnc3c2nnn3C)C1 (stereo not given),.,.,-,.,-
Cc1ccc(S(=O)(=O)CC(c2ccccc2)N2CCCCC2)cc1 (stereo not given),-,10µM,-,-,-
O=C(Cc1ccc(F)cc1)NCc1ccc2c(c1)CCN2C(=O)c1ccc(F)cc1,.,.,-,.,-
COCc1c(C(=O)NC2CCCCCC2)cnn1-c1nccc(-c2cc(C)sc2C)n1,.,.,-,.,-
COc1cccc(C2c3[nH]c4ccccc4c3CCN2CCCn2cccn2)c1 (stereo not given),?,?,?,?,-
SMILES,AMA1 RON2 block,Pf growth 96h,Vaccinia mCherry,Pf growth 48h,Vaccinia Venus
CN(Cc1ccccc1)S(=O)(=O)c1ccc2c(c1)NC(=O)CC(=O)N2,-,10.4µM,-,-,-
COc1ccc2c(c1)c(C(=O)N/N=C/c1ccc(OC)c(OC)c1)c(C)n2C,-,15µM,-,-,-
CCNC(=O)C1CCN(c2nc3ccccc3nc2C(F)(F)F)CC1,.,.,-,.,-
O=C(CN1CCN(S(=O)(=O)c2ccc(F)cc2)CC1)NCC1(N2CCOCC2)CCCCC1,-,-,-,?,-
COc1ccc(-n2c(Cc3cccn3C)nnc2SCC(=O)NCc2ccccc2Cl)cc1,-,12µM,-,9.3µM,-
CC12CC3CC(C)(C1)CC(C(=O)NC1=NCCS1)(C3)C2,-,12µM,.,.,.
Cc1ccc(C)c(-c2csc(NC(=O)c3cnccn3)n2)c1,-,11.7µM,-,?,-
Cc1ccc(OCC(=O)N2CCN(Cc3ccc4c(c3)OCO4)CC2)cc1,-,-,-,-,-
Cc1ccc(C(=O)NC2CC3CCCC(C2)N3Cc2ccccc2)cc1 (stereo not given),-,?,-,?,-
COc1cn(CC(=O)Nc2ccc(C)cc2)c(CN2CCCCC2)cc1=O,.,.,-,.,-
COC(=O)c1c(C)sc(-c2c(-c3cccc(Cl)c3)[nH]c3c2c(=O)[nH]c(=O)n3C)c1O,.,.,-,.,-
